Measurements reported in PubChem BioAssay (NCATS).
Where “and” joins values, the source holds several entries; their conditions need not be identical. Identical values can stand only once. Inconclusive results are not listed. The source holds several records for some structures; these can differ, active in one and inactive in another. Calls of active or inactive are those of the source. Calls come from the whole dose curve; as a rule, active = well fitted inhibition curve with a large enough effect; inconclusive = small, poorly fitted or top-dose-only effect; inactive = flat fitted curve, though single readings scatter.

How the values were obtained:
JCK = assay: qHTS profiling for inhibitors of Plasmodium falciparum proliferation (AID 504749); note: potency is the fitted concentration of half-maximal effect; conditions: P. falciparum in erythrocytes, SYBR Green DNA, 72 h; series mostly up to 28.7 µM
Summary of the method: (§1)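 Readout was DNA-dye fluorescence from lysed cultures, ex 485/em 535 nm. Parasitized red cells had grown 72 h with compound; data scaled between 0.29 uM artemisinin and DMSO wells and corrected using vehicle-only plates.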

N140 = assay: as above; conditions: P. falciparum in erythrocytes, SYBR Green DNA, 72 h; series mostly up to 28.7 µM
Summary of the method: as §1

P93_24 = assay: as above; conditions: P. falciparum in erythrocytes, SYBR Green DNA, 72 h; series mostly up to 28.7 µM
Summary of the method: as §1

P94_40 = assay: as above; conditions: P. falciparum in erythrocytes, SYBR Green DNA, 72 h; series mostly up to 28.7 µM
Summary of the method: as §1

PAD = assay: as above; conditions: P. falciparum in erythrocytes, SYBR Green DNA, 72 h; series mostly up to 28.7 µM
Summary of the method: as §1

PC15 = assay: as above; conditions: P. falciparum in erythrocytes, SYBR Green DNA, 72 h; series mostly up to 28.7 µM
Summary of the method: as §1

PC26 = assay: as above; conditions: P. falciparum in erythrocytes, SYBR Green DNA, 72 h; series mostly up to 28.7 µM
Summary of the method: as §1

PC49 = assay: as above; conditions: P. falciparum in erythrocytes, SYBR Green DNA, 72 h; series mostly up to 28.7 µM
Summary of the method: as §1

SC27B = assay: as above; conditions: P. falciparum in erythrocytes, SYBR Green DNA, 72 h; series mostly up to 28.7 µM
Summary of the method: as §1

TAB109 = assay: as above; conditions: P. falciparum in erythrocytes, SYBR Green DNA, 72 h; series mostly up to 28.7 µM
Summary of the method: as §1

TAB113 = assay: as above; conditions: P. falciparum in erythrocytes, SYBR Green DNA, 72 h; series mostly up to 28.7 µM
Summary of the method: as §1

TAB165 = assay: as above; conditions: P. falciparum in erythrocytes, SYBR Green DNA, 72 h; series mostly up to 28.7 µM
Summary of the method: as §1

W2 = assay: as above; conditions: P. falciparum in erythrocytes, SYBR Green DNA, 72 h; series mostly up to 28.7 µM
Summary of the method: as §1

CRL-7250 = normal cell line; assay: Cytotoxic Profiling of Annotated Libraries Using Quantitative High-Throughput Screening (AID 1296008); conditions: Five cell lines viability, CellTiter-Glo ATP luminescence, 48-72 h; max response: active compounds read low; note: potency is the fitted concentration of half-maximal effect; for max response: % is set by controls: 0 for no effect and ±100 for the full control effect
Summary of the method: (§2)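 Cells exposed to compounds for 48 or 72 hr at 37 degrees Celsius. Viability read as ATP-coupled luminescence with CellTiter-Glo after 10 min at room temperature.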

HEK293 = assay: as above; conditions: Five cell lines viability, CellTiter-Glo ATP luminescence, 48-72 h; max response: active compounds read low
Summary of the method: as §2

HaCat [1] = assay: as above; conditions: Five cell lines viability, CellTiter-Glo ATP luminescence, 48-72 h; max response: active compounds read low
Summary of the method: as §2

KB-3-1 = assay: as above; conditions: Five cell lines viability, CellTiter-Glo ATP luminescence, 48-72 h; max response: active compounds read low
Summary of the method: as §2

NIH3T3 = assay: as above; conditions: Five cell lines viability, CellTiter-Glo ATP luminescence, 48-72 h; max response: active compounds read low
Summary of the method: as §2

HACAT [2] = assay: qHTS assay to identify novel small-molecules to repurpose for Merkel cell carcinoma treatment (AID 1296009); conditions: MCC and control cell lines, CellTiter-Glo viability, 72 h; at 44.8 µM (top of the series) unless noted
Summary of the method: (§3)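 Cells were incubated with compound for 72 hr at 37 degree celsius before CellTiter-Glo addition. Luminescence was normalized with no-cell wells as full cytotoxicity and DMSO as baseline.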

HEK293T = assay: as above; conditions: MCC and control cell lines, CellTiter-Glo viability, 72 h; at 44.8 µM (top of the series) unless noted
Summary of the method: as §3
Note: nearly all actives have a fitted effect of over 60% in size.

CCN(C)C(=O)Oc1cccc([C@H](C)N(C)C)c1
inactive: Potency (JCK) | Potency (N140) | Potency (P93_24) | Potency (P94_40) | Potency (PAD) | Potency (PC15) | Potency (PC26) | Potency (PC49) | Potency (SC27B) | Potency (TAB109) | Potency (TAB113) | Potency (TAB165) | Potency (W2) | max response (CRL-7250) -5.92% and -3.92% | max response (HEK293) -9.47% | outcome (HEK293) | max response (HaCat [1]) -4.32% | outcome (HaCat [1]) | max response (KB-3-1) 1.39% and 1.13% | max response (NIH3T3) 1.74% and -5.17% | outcome (HACAT [2]) | outcome (HEK293T)

Cc1noc(NS(=O)(=O)c2ccc(N)cc2)c1C
inactive: Potency (JCK) | Potency (N140) | Potency (P93_24) | Potency (P94_40) | Potency (PAD) | Potency (PC15) | Potency (PC26) | Potency (PC49) | Potency (SC27B) | Potency (TAB109) | Potency (TAB113) | Potency (TAB165) | max response (CRL-7250) 4.08% and -1.95% | outcome (HEK293) | max response (HaCat [1]) 1.98% | outcome (HaCat [1]) | max response (KB-3-1) -4.11% and 1.03% | outcome (KB-3-1) | max response (NIH3T3) -2.78% and -1.88% | outcome (HACAT [2]) | outcome (HEK293T)

CCn1cc(C(=O)O)c(=O)c2cc(F)c(N3CCNCC3)cc21
active: Potency (W2) 2.56 µM
inactive: Potency (JCK) | Potency (PAD) | Potency (PC15) | Potency (PC26) | Potency (PC49) | Potency (SC27B) | Potency (TAB113) | Potency (TAB165) | max response (CRL-7250) -1.25% and -6.48% | max response (HEK293) -12.4% and -3.6% | max response (HaCat [1]) -20% | outcome (HaCat [1]) | max response (KB-3-1) -20.2% and -20.3% | outcome (KB-3-1) | max response (NIH3T3) -0.113% and -7.16% | outcome (HACAT [2])

COc1ccc(C(=O)CC(=O)c2ccc(C(C)(C)C)cc2)cc1
inactive: Potency (JCK) | Potency (N140) | Potency (P93_24) | Potency (P94_40) | Potency (PAD) | Potency (PC15) | Potency (PC26) | Potency (PC49) | Potency (SC27B) | Potency (TAB109) | Potency (TAB113) | Potency (TAB165) | max response (CRL-7250) -14.9% and 1.38% | max response (HEK293) 1.8% | outcome (HEK293) | max response (HaCat [1]) -14.4% | outcome (HaCat [1]) | max response (KB-3-1) -7.03% and 3.76% | max response (NIH3T3) -3.73% and 2.63% | outcome (HACAT [2]) | outcome (HEK293T)

NC1(c2ccc(-c3nc4ccn5c(=O)[nH]nc5c4cc3-c3ccccc3)cc2)CCC1
active: Potency (HEK293) 3.32 µM and 2.37 µM and 3.26 µM | Potency (HaCat [1]) 25.9 µM | Potency (KB-3-1) 16.4 µM
inactive: max response (CRL-7250) -3.3% | max response (HaCat [1]) -15.1% | max response (NIH3T3) -6.67%

COc1ccc(-c2ccc3cc(C(=O)O)ccc3c2)cc1C12CC3CC(CC(C3)C1)C2
inactive: Potency (JCK) | Potency (N140) | Potency (P93_24) | Potency (P94_40) | Potency (PAD) | Potency (PC15) | Potency (PC26) | Potency (PC49) | Potency (SC27B) | Potency (TAB109) | Potency (TAB113) | Potency (TAB165) | max response (CRL-7250) 1.82% and 2% | max response (HEK293) 3.2% | max response (HaCat [1]) -4.15% | outcome (HaCat [1]) | max response (KB-3-1) -1.55% | outcome (KB-3-1) | max response (NIH3T3) 4.1% | outcome (NIH3T3) | outcome (HACAT [2])

CN(C)CCc1c[nH]c2ccc(CS(=O)(=O)N3CCCC3)cc12
inactive: Potency (JCK) | Potency (N140) | Potency (P93_24) | Potency (P94_40) | Potency (PAD) | Potency (PC15) | Potency (PC26) | Potency (PC49) | Potency (SC27B) | Potency (TAB109) | Potency (TAB113) | Potency (TAB165) | Potency (W2) | max response (CRL-7250) -0.155% and 1.13% | max response (HEK293) -11.2% and 1.86% | max response (HaCat [1]) -24.1% | outcome (HaCat [1]) | max response (KB-3-1) 10.6% and 7.32% | max response (NIH3T3) -1.45% and -5.53% | outcome (HACAT [2])

NNC(=O)c1ccncc1
inactive: max response (CRL-7250) 4.6% | outcome (CRL-7250) | outcome (HaCat [1]) | max response (KB-3-1) -14.7% and 6.97% | max response (NIH3T3) 1.44% | outcome (HACAT [2])

CN(CCOc1ccc(CC2SC(=O)NC2=O)cc1)c1ccccn1 (stereo not given)
inactive: Potency (JCK) | Potency (N140) | Potency (P93_24) | Potency (P94_40) | Potency (PAD) | Potency (PC15) | Potency (PC26) | Potency (PC49) | Potency (SC27B) | Potency (TAB109) | Potency (TAB113) | Potency (TAB165) | Potency (W2) | max response (CRL-7250) 0.739% | max response (HEK293) 2.68% | outcome (HEK293) | outcome (HaCat [1]) | max response (KB-3-1) -1.01% and -2.41% | max response (NIH3T3) 0.939% | outcome (HACAT [2]) | outcome (HEK293T)
